A short description of assay [1]: qHTS assay to identify small molecule agonists of the estrogen related receptor signaling pathway with the pleiotropic PPARgamma coactivator (PGC) from Tox21 10K library (AID 1224842). Note: % is set by controls: 0 for no effect and ±100 for the full control effect; nearly all actives have a fitted effect of over 15% in size. Summed up: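 Luminescence from One-Glo (30 min, room temperature) measured after PGC/ERR cells had 18 h at 37 C with pinned compound (23 nL in DMSO). Cells had been seeded at 2,000 per well and pre-incubated 6 h.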
(In qHTS, concentration-response curves come from the screen itself.)

A short description of assay [2]: qHTS assay to identify small molecule agonists of the hypoxia (HIF-1) signaling pathway - cell viability counter screen (AID 1224844; calls by dose curve; note: % is set by controls: 0 for no effect and ±100 for the full control effect; nearly all actives have a fitted effect of over 50% in size). The method, boiled down: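 CellTiter-Glo luminescence read-out, 30 min RT, taken in the same wells as the beta-lactamase HRE reporter assay; HRE-bla ME-180 cells, 0.5% dialyzed FBS, 17 hr compound treatment at 37C, 5% CO2.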
The nature of assay [3]: qHTS assay to identify small molecule agonists of H2AX (AID 1224845; active = well fitted activation curve with a large enough effect in the signal ratio in the repeat runs, not every such curve was filed as active; the % refers to the signal ratio; note: % is set by controls: 0 for no effect and ±100 for the full control effect). The method, boiled down:
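Phospho-H2AX Ser139 measured by HTRF (ex 320 nm; em 665 and 620 nm) after 24 hr antibody incubation. Compounds, 15 concentrations, 0.76% DMSO, were applied to CHO-K1 cells for 3hr at 37C before lysis.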

Assay [4] in a line: qHTS assay to identify small molecule agonists of the hypoxia (HIF-1) signaling pathway (AID 1224846; active = well fitted activation curve with a large enough effect in the signal ratio in the repeat runs, not every such curve was filed as active; the % refers to the signal ratio; note: potency is the fitted concentration of half-maximal effect; for activation: % is set by controls: 0 for no effect and ±100 for the full control effect). The method, boiled down: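 Beta-lactamase FRET read-out (CCF4-AM substrate) from ME-180 cells carrying an HRE-driven bla reporter, after 17 hrs compound exposure at 37C/5% CO2. Cells were seeded at 2,000 per well in 0.5% dialyzed FBS medium and preincubated 5 hrs.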
Assay [5] in a line: qHTS assay to identify small molecule agonists of H2AX - cell viability counter screen (AID 1224847; calls by dose curve; note: nearly all actives have a fitted effect of over 30% in size; note: potency is the fitted concentration of half-maximal effect). The method, boiled down:
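We seed wild-type CHO-K1 cells overnight, treat them for 3 hr at 37C with compounds in 15-concentration series, and quantify remaining viability by CellTiter-Glo luminescence.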

Assay [6] is described as follows: qHTS assay to identify small molecule antagonists of the estrogen related receptor (ERR) signaling pathway from Tox21 library (AID 1224848). Note: nearly all actives have a fitted effect of over 50% in size. Note: potency is the fitted concentration of half-maximal effect. Summed up:
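Luciferase luminescence (ONE-Glo, 30 min room temperature) was the read-out. Cells of the NTP-supplied ERR line, 2,000 per well, were given 6 h at 37 C before compound addition in DMSO and 18 h exposure at 37 C.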

Assay [7] is described as follows: qHTS assay to identify small molecule agonists of the estrogen related receptor (ERR) signaling pathway from Tox21 library (AID 1224849; calls by dose curve; note: % is set by controls: 0 for no effect and ±100 for the full control effect; nearly all actives have a fitted effect of over 15% in size). As to conditions: ERR reporter cell line, ONE-Glo luciferase, 18 h; at 92.4 µM (top of the series) unless noted. The method, boiled down:
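Luminescence readout (ONE-Glo, 30 min RT) after 18 h compound exposure at 37 C of NTP-supplied ERR reporter cells; cells were plated 6 h before compound addition by pin tool.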

Assay [8] is described as follows: qHTS RealTime-Glo MT Cell Viability Assay in HepG2 cells - 24 hour (AID 1224867). Note: nearly all actives have a fitted effect of over 50% in size. Note: potency is the fitted concentration of half-maximal effect. Summed up:
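Real-time, nonlytic viability: 600 HepG2 cells/well mixed with NanoLuc enzyme plus prosubstrate; 5 h settle, compound (DMSO) added by pintool; luminescence monitored over 40 h at 37 C.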

Assay [9] can be described thus: qHTS RealTime-Glo MT Cell Viability Assay in HEK293 cells - 32 hour (AID 1224868). Note: nearly all actives have a fitted effect of over 50% in size. Note: potency is the fitted concentration of half-maximal effect. Summed up: (§1)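 Cells + reagent dispensed (600 cells/well, HEK293) → 5 h at 37 C/5% CO2 → 23 nL compound in DMSO pinned → 40 h at 37 C → luminescence read at 0, 8, 16, 24, 32, 40 h.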
The nature of assay [10]: A CellTox Green Cytotoxicity Assay to monitor cytotoxicity in HEK293 cells - 0 hour (AID 1224869). For Cytotoxicity: % is set by controls: 0 for no effect and ±100 for the full control effect. Note: nearly all actives have a fitted effect of over 50% in size. Note: potency is the fitted concentration of half-maximal effect. The method, boiled down: (§2)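 Read-out: fluorescence of a cell-impermeant cyanine dye staining DNA of dead cells, proportional to cytotoxicity. HEK293, 600 cells/well with reagent, compound (23 nL DMSO) added after 5 h; reads at 0, 8, 16, 24, 32, 40 h.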
A short description of assay [11]: qHTS RealTime-Glo MT Cell Viability Assay in HepG2 cells - 40 hour (AID 1224870). The method, boiled down: (§3)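 Real-time viability: cells seeded at 600 per well together with NanoLuc and cell-permeant prosubstrate, compounds added after 5 h incubation. Luminescence tracked at 0, 8, 16, 24, 32 and 40 h of exposure.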
Assay [12] can be described thus: A CellTox Green Cytotoxicity Assay to monitor cytotoxicity in HEK293 cells - 40 hour (AID 1224871). Note: nearly all actives have a fitted effect of over 45% in size. Note: potency is the fitted concentration of half-maximal effect. Summed up:
as §2

The nature of assay [13]: qHTS RealTime-Glo MT Cell Viability Assay in HEK293 cells - 16 hour (AID 1224872). Note: nearly all actives have a fitted effect of over 50% in size. Note: potency is the fitted concentration of half-maximal effect. Summed up:
as §1

Assay [14] is described as follows: qHTS RealTime-Glo MT Cell Viability Assay in HEK293 cells - 40 hour (AID 1224874). For max response: % is set by controls: 0 for no effect and ±100 for the full control effect. Note: nearly all actives have a fitted effect of over 50% in size. Note: potency is the fitted concentration of half-maximal effect. Particulars: RealTime-Glo luminescence; max response: stronger effect = lower value. The method, boiled down: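 Luminescence readout at each listed time point; HEK293, 600 cells/well, RealTime-Glo MT reagent added with cells; compounds pinned (23 nL in DMSO) after 5 h at 37 C; continuous culture at 37 C.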

A short description of assay [15]: A CellTox Green Cytotoxicity Assay to monitor cytotoxicity in HEK293 cells - 24 hour (AID 1224875). Note: nearly all actives have a fitted effect of over 45% in size. Note: potency is the fitted concentration of half-maximal effect. Summed up: as §2
Assay [16] in a line: A CellTox Green Cytotoxicity Assay to monitor cytotoxicity in HepG2 cells - 16 hour (AID 1224876). Note: nearly all actives have a fitted effect of over 45% in size. Note: potency is the fitted concentration of half-maximal effect. The method, boiled down: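 HepG2, 600 cells/well premixed w/ CellTox Green; 5 h settle, 37 C/5% CO2; pintool cpd add (DMSO); 37 C, 40 h; fluorescence read at 0, 8, 16, 24, 32, 40 h.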
The nature of assay [17]: qHTS assay to identify small molecule antagonists of the estrogen related receptor signaling pathway with the pleiotropic PPARgamma coactivator (PGC) from Tox21 10K library (AID 1224841; call rule not given here; note: potency is the fitted concentration of half-maximal effect). Summed up: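 Luminescence read-out (One-Glo luciferase reagent, 30 min at room temperature) from PGC/ERR cells exposed to DMSO-dissolved test compounds for 18 h at 37 C; cells, 2,000 per well, had been preincubated 6 h before compound transfer.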

Assay [18] has as its target Thyrotropin receptor (Homo sapiens) (UniProt P16473). The assay can be described thus: qHTS assay to identify small molecule agonists of the thyroid stimulating hormone receptor (TSHR) signaling pathway (AID 1224843; calls by dose curve; note: % is set by controls: 0 for no effect and ±100 for the full control effect; nearly all actives have a fitted effect of over 45% in size). Summed up: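 Agonist activity read as cAMP rise via d2/cryptate HTRF competition, 1 h room-temperature detection, in HEK293 cells expressing TSHR. Fifteen-point titrations, each run in triplicate, with a 30 min room-temperature incubation beforehand.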

Assay [19] in a line: qHTS RealTime-Glo MT Cell Viability Assay in HepG2 cells - 8 hour (AID 1224873). Note: % is set by controls: 0 for no effect and ±100 for the full control effect; nearly all actives have a fitted effect of over 55% in size. Summed up:
as §3

The nature of assay [20]: qHTS assay to identify small molecule antagonists of the estrogen related receptor signaling pathway with the pleiotropic PPARgamma coactivator (PGC) from Tox21 10K library - cell viability counter screen (AID 1224840; active = well fitted cell-killing curve with a large enough effect in the repeat runs, not every such curve was filed as active; note: potency is the fitted concentration of half-maximal effect; nearly all actives have a fitted effect of over 40% in size). Summed up: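 Fluorescence read-out of CellTiter-Fluor viability reagent, added after cells had been exposed to compound in DMSO for 17.5 h at 37 C; 30 min development at 37 C/5% CO2. Cells: PGC/ERR line, 2,000/well.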

SMILES strings stand for the structures. A number with no mark means an inactive call. Inconclusive results are not listed. Calls of active or inactive are those of the source. Unless noted, calls come from the whole dose curve; as a rule, active = well fitted curve in the direction sought with a large enough effect in the repeat runs; inconclusive = weak or mixed curves; inactive = no such curve, though single readings can be large; an effect the other way counts as inactive or inconclusive.

Consider eight compounds from PubChem BioAssay (Tox21).

Thyrotropin receptor (Homo sapiens), sequence (P16473 whole entry, looked up): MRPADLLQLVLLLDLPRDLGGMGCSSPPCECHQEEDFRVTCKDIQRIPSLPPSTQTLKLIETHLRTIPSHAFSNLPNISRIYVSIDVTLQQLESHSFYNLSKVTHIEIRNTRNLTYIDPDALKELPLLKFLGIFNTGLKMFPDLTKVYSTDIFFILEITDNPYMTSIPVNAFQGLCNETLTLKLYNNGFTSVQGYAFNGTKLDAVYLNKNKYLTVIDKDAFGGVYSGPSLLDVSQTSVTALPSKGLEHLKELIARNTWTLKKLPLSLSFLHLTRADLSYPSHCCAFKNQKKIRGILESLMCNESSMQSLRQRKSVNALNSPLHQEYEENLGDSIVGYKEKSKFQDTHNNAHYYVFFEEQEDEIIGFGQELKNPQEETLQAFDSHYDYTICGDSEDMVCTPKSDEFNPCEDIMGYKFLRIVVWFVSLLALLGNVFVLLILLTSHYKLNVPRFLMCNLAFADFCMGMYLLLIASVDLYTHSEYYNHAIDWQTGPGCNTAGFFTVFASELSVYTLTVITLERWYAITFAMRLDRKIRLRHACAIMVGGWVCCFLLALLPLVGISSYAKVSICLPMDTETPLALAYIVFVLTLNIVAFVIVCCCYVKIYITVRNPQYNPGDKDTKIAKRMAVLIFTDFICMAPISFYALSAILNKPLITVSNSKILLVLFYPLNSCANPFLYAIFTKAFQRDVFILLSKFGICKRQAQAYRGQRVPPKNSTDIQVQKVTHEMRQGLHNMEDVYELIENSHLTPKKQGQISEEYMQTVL

`Cc1cc(C)c(O)c(C(C)(C)C)c1`: the Potency result in [1], in assay [2], in assay [3], in assay [4], in [6] and in [8] was “inactive” throughout. The Potency result in [9], in [10], in [11], in [13] and in assay [16] was “inactive” in each case. Further, the Potency in assay [5] was 113 µM (active); in assay [12], 34.7 µM (active); in assay [15], 24.5 µM (active). For the same compound, in [7], the activity change, positive = activation is 1.52%. Moreover, the max response in assay [14] is -8.82%.
With `Oc1cccc2c(O)cccc12`, in [17], the Potency was 2.73 µM (active). Moreover, the Potency entry in assay [1], in assay [18], in [6], in assay [8], in assay [10] and in assay [11] was “inactive” throughout. The Potency result in [12], in assay [19], in assay [15] and in [16] was “inactive” in each case. In assay [7], the activity change, positive = activation is -6.39%. Besides, the max response in assay [14] is 3.51%.
Take `O=c1[nH]cccc1O`: the Potency entry in assay [17], in assay [1], in [2], in assay [3], in assay [4] and in [5] was “inactive” throughout. The Potency entry in assay [8], in assay [9], in assay [10], in [11], in assay [12] and in [13] was “inactive” each time. Further, the Potency entry in assay [19], in assay [15] and in assay [16] was “inactive” throughout. For the same compound, in [6], the Potency is 19.3 µM (active). The activity change, positive = activation in assay [7] is -37%. Besides, the max response in [14] was -23.7%.
As for `CCCC(=O)c1cc(O)c(O)cc1O`, in assay [17], the Potency is 61.1 µM (active). Also, the Potency result in [4], in [8], in assay [9], in assay [10], in assay [11] and in assay [12] was “inactive” each time. Also, the Potency result in assay [15] is “inactive”. The max response in assay [14] is 1.65%.
As for `CCN(CC)c1ccc(N=Nc2ccccc2)cc1`, the Potency entry in [18], in assay [8], in assay [10], in assay [11], in assay [19] and in assay [15] was “inactive” each time. Further, the Potency result in assay [16] is “inactive”. The Potency is 113 µM (active) in assay [5], 49 µM (active) in [9], 49 µM (active) in assay [13] and 54.9 µM (active) in assay [14].
With `O=C(NCc1ncc(C(F)(F)F)cc1Cl)c1c(Cl)cccc1Cl`, the Potency result in assay [2], in assay [3], in assay [5], in [8], in assay [10] and in [11] was “inactive” throughout. The Potency result in assay [19], in [15] and in assay [16] was “inactive” in each case. Besides, the Potency in assay [4] was 15.5 µM (active); in [9] it was 21.9 µM (active); in assay [14], 19.5 µM (active).
Consider `CC(=O)[C@]1(O)Cc2c(O)c3c(c(O)c2[C@@H](O[C@H]2C[C@H](N)[C@H](O)[C@H](C)O2)C1)C(=O)c1ccccc1C3=O`, for which the Potency is 11.9 µM (active) in assay [20]; 6.01 µM (active) in [8]; 0.0756 µM (active) in assay [9]; 0.535 µM (active) in [13]; 0.0601 µM (active) in [14]; 21.3 µM (active) in assay [16]. Moreover, the Potency result in assay [5], in assay [10], in assay [12] and in assay [15] was “inactive” each time.
In the case of `O=C1OC2(c3ccccc31)c1ccc(O)c(Br)c1Oc1c2ccc(O)c1Br`, the Potency result in [17], in [1], in assay [2], in [5], in assay [6] and in assay [8] was “inactive” each time. The Potency result in assay [9] and in [11] was “inactive” throughout. Also, the activity change, positive = activation in [7] was -9.26%. Further, the Potency is 6.16 µM (active) in assay [10] and 6.92 µM (active) in assay [15].
